From PubChem BioAssay
Peg3 prom inh: Peg3 promoter-driven luciferase inhibitors, primary screen, cell-based, HeLa, luciferase luminescence; HeLa PEG-Prom luciferase reporter, overnight; inhibition, % at 20 µM; 360,000 compounds, 1.7% hits; AID 588405, 2011;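 active = inhibition of at least 50% at 20 µM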
KKLEB cytotox: cytotoxicity in KKLEB CF airway cells, primary screen, cytotoxicity control for CF NF-kB inhibitor project, cell-based, uHTS, fluorescence assay plates; KKLEB CF airway cells viability, ATPlite luminescence, overnight; hits give low values; cells stimulated with P. aeruginosa culture filtrate; activity change (cytotoxicity), % at 5 µM; 360,000 compounds, 0.36% hits; AID 602141, 2011;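 active = corrected activity change at or below -50% at 5 µM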
HIF-2a inh: HIF-2a reporter inhibitors, primary screen, luminescence, 786-0 RCC cells | 360,000 compounds, 0.72% hits | inhibition, % at 18.8 µM | 786-0 RCC cells HIF-2a reporter, luciferase luminescence, overnight;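 active = inhibition of the luminescence signal of 40% or more relative to plate controls, in a single-dose primary screen at 18.75 µM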
TWEAK-Fn14 inh: inhibitors of TWEAK-Fn14 signaling, primary screen, luciferase reporter cells, uHTS | 360,000 compounds, 2% hits | inhibition, % at 10 µM | TWEAK-stimulated Fn14 reporter cells, luciferase luminescence, 8 h | AID 1159606, 2016; in the data active = inhibition above about 50%
CF NFkB inh: inhibitors of PAF-induced NF-kB signaling, primary screen, cell-based, GFP fluorescence, uHTS | KKLEB NF-kB-GFP reporter, GFP fluorescence overnight | inhibition, % at 5 µM | 360,000 compounds, 0.86% hits | AID 588850, 2011;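 active = at least 50% inhibition at 5 µM, scaled per plate between neutral and stimulator controls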;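 also: PAF is a Pseudomonas aeruginosa culture filtrate used as stimulus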
TROY NFkB inh: inhibitors of TROY-driven NF-kB signaling, primary screen, Q293 LMP1-TROYcd cells, NF-kB luciferase, uHTS; Q293 LMP1-TROYcd NF-kB luciferase reporter, 4 h; inhibition, % at 10 µM; 360,000 compounds, 0.98% hits; AID 1347056, 2019;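 active = compounds whose plate-normalised and pattern-corrected inhibition of the luciferase reporter signal at the single screening dose is 50% or more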
Of the large screens only hits and unclear results are named; the others gave an inactive call; ! = not active in a repeat. Compounds with a hit are over-represented: about 4% of the library has one in this group of screens.

C/C(=N\Nc1ncc(Cl)cc1Cl)c1ccc(N2CCOCC2)cc1	TWEAK-Fn14 inh 62, TROY NFkB inh 55
CN(CC(=O)Nc1ccc(Cl)c(C(F)(F)F)c1)C(=O)CNC(=O)C1CCCCC1	none
CCOC(=O)c1cc2c(=O)n3cccc(C)c3nc2n(CC2CCCO2)c1=NC(C)=O (stereo not drawn)	TWEAK-Fn14 inh 92!
CC(=O)Nc1ccc(C(=O)N/C(=C/c2ccccc2)C(=O)NCc2ccco2)cc1	none
O=C(O)CCCCCN1C(=O)/C(=C/c2cn(-c3ccccc3)nc2-c2cccs2)SC1=S	CF NFkB inh 67.5
CCCCCCCn1ccc(=N)cc1	none
COc1ccc(Cl)cc1NC(=O)C/C(C)=N/NC(=O)c1ccc(O)cc1	none
C[C@]12CCC(=O)C=C1CCC1C2CC[C@@]2(C)C1CCC21OCCO1 (stereo partly drawn)	none
O=S(=O)(c1cccc(NC(=S)N2CCN(c3ccccc3F)CC2)c1)C(F)F	TWEAK-Fn14 inh 51
Nc1nc(NCc2ccco2)nc(Nc2cccc(F)c2)c1[N+](=O)[O-]	none
CN1CCN(c2ccc(NC(=O)c3ccc4ccccc4c3)cc2)CC1	TWEAK-Fn14 inh 78, TROY NFkB inh 65
COc1ccc(C(=O)Nn2c(SCc3cccc([N+](=O)[O-])c3)nc3ccccc3c2=O)cc1	TWEAK-Fn14 inh 79, TROY NFkB inh 76
c1ccn(-c2ncnc3sc4c(c23)CCCC4)c1	none
CCOc1ccc(CCNC(=O)COC(=O)c2[nH]c(C)c(C(C)=O)c2C)cc1OCC	none
CCN(CC)S(=O)(=O)c1ccc(NC(=S)Nc2ccc(F)cc2)cc1	none
COc1cccc(N(CC(=O)NCCSc2ccccn2)S(=O)(=O)c2ccccc2)c1	none
CN(C(=O)CSc1nnc(C(F)(F)F)n1C)c1c(N)n(Cc2ccccc2)c(=O)[nH]c1=O	none
CCOc1ccc(N(C)S(=O)(=O)c2cc(-c3cc(C)no3)ccc2CC)cc1	TWEAK-Fn14 inh 72.2
CCCOC(=O)Cn1c(=O)c2cc3c(=O)n(CC(=O)OCCC)c(=O)c3cc2c1=O	TROY NFkB inh 62.5
CCOC(=O)/C(=C\c1ccccc1)NC(=O)c1ccccc1	none
COc1ccc(C(=O)NCCn2cc(SCC(=O)Nc3nnc(C)s3)c3ccccc32)cc1	TWEAK-Fn14 inh 66.9, TROY NFkB inh 62.2
O=C(NNC(=O)c1ccccc1-n1cccc1)c1ccc(Cl)cc1	TWEAK-Fn14 inh 83.2
COc1cc(-c2nc(-c3ccccc3)c(-c3cccs3)[nH]2)cc(OC)c1OC	TWEAK-Fn14 inh 66.1
N#CC(=C1C=C(Br)C(=NO)C=C1Cl)c1ccc(Cl)cc1	none
CC(=O)NC(NC(=S)Nc1ccc(N=Nc2ccccc2)cc1)C(Cl)(Cl)Cl (stereo not drawn)	TWEAK-Fn14 inh 63
COc1ccc(C(=O)N=C2CCC(C#N)=C3c4cc(OC)c(OC)cc4CCN23)cc1	Peg3 prom inh 51.1
CCCc1nc2ccccc2n1C(C(=O)NC(C)(C)C)C1CC1 (stereo not drawn)	none (no result: Peg3 prom inh, KKLEB cytotox, TWEAK-Fn14 inh, CF NFkB inh, TROY NFkB inh)
CCN1CCN(Cc2ccc(NC(=O)c3ccc(C)c(/C=C/c4cnc(Nc5cc(N6CCNCC6)nc(C)n5)cn4)c3)cc2C(F)(F)F)CC1	Peg3 prom inh 96.0, CF NFkB inh 76.3!
CCc1nc(N)c(C#N)c(-c2ccc(F)cc2)c1C	none
O=C(COc1ccccc1)N1CCN(C(=O)c2ccccc2F)CC1	none
CCOC(=O)C(C)Oc1nc(Oc2ccccc2)nc(N(C)C)n1 (stereo not drawn)	TWEAK-Fn14 inh 50 (no result: TROY NFkB inh)
COCC(=O)N(Cc1cc2ccccc2[nH]c1=O)c1ccccc1OC	TWEAK-Fn14 inh 79.4 (no result: TROY NFkB inh)
Cn1cnc([N+](=O)[O-])c1Oc1cccc2ccccc12	TWEAK-Fn14 inh 50.4
CC1=Nn2c(nnc2-c2ccccc2Cl)SC1	none
COCCCN(C(=O)Cc1coc2cc(C)c(C)cc12)c1c(N)n(Cc2ccccc2)c(=O)[nH]c1=O	none
Oc1ccc(-c2cn3ccccc3n2)cc1O	none
